The source made the active and inactive calls. Rule for the calls: active = hit-call score of the fitted dose curve at least 0.9, where 1 is the maximum; inactive = score below 0.9.
Assays:
[1] = molecular target: Transcription factor E2F1 (Homo sapiens) (UniProt Q01094); test: ATG_E2F_CIS: Attagene CIS-FACTORIAL HepG2 Assay for human E2F Transcription Factor 1 (AID 2282935); settings: HepG2 Attagene cis-reporter, E2F reporter RNA transcripts; actives raise or lower the signal
Procedure, shortened: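 Liver-derived HepG2 cells expressing transfected promoter-driven reporter units received test chemical for 24 hours. Signal gains or losses were fitted bidirectionally against DMSO.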

[2] = ATG_E_Box_CIS: Attagene CIS-FACTORIAL HepG2 Assay for human Enhancer Box (E-box) (AID 2282936); settings: HepG2 E-box cis-reporter transcription, actives raise or lower the signal
Procedure, shortened: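 In this cell-based setup, HepG2 cells bearing transfected promoter-driven reporter units were exposed to chemicals for 24 h; reporter transcripts were amplified, 6-FAM-labelled, cut with HpaI and sized by capillary electrophoresis.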

[3] = ATG_M_61_CIS: Attagene CIS-FACTORIAL HepG2 Assay for M61 Transcription Factor (Internal Marker) (AID 2282937); settings: HepG2 Attagene CIS-FACTORIAL M61 internal marker reporter; actives raise or lower the signal
Procedure, shortened: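 Transfect HepG2 with MRTUs; dose 24 h; isolate RNA; reverse-transcribe with DNase I treatment; PCR-amplify, FAM-label and cut with HpaI for 2 h at 37 C; resolve by CE. Bidirectional fitting against DMSO.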

[4] = ATG_EGR_CIS: Attagene CIS-FACTORIAL HepG2 Assay for human Early Growth Response 1 (EGR1) (AID 2282938); settings: HepG2 Attagene CIS-FACTORIAL EGR reporter mRNA; actives raise or lower the signal
Procedure, shortened: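 After a 24 h treatment of transiently transfected HepG2 cells, total RNA was reverse-transcribed and reporter sequences PCR-amplified, labelled and run on capillary electrophoresis. Reporters sit under cis-regulatory promoters sensing endogenous factors.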

[5] = ATG_M_19_CIS: Attagene CIS-FACTORIAL HepG2 Assay for M19 Transcription Factor (Internal Marker) (AID 2282939); settings: HepG2 Attagene CIS-FACTORIAL M19 internal marker reporter; actives raise or lower the signal
Procedure, shortened: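 Readout: fluorescent reporter-transcript fragments by capillary electrophoresis after RT-PCR. Human HepG2 liver cells carried transfected MRTU constructs reporting endogenous transcription-factor activity; exposure 24 h. Gain or loss of signal fitted relative to DMSO.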

[6] = ATG_ERE_CIS: Attagene CIS-FACTORIAL HepG2 Assay for Estrogen Response Element (ERE) (AID 2282940); settings: HepG2 ERE cis-reporter, Attagene RNA transcript; actives raise or lower the signal
Procedure, shortened: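 Readout: reporter mRNA induction by RT-PCR, FAM-labelled primer extension, HpaI digestion and capillary electrophoresis, 24 h after dosing transfected HepG2 cells. Endogenous transcription factors act on cis-element-regulated reporters. Gain or loss fitted against DMSO.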

[7] = ATG_Ets_CIS: Attagene CIS-FACTORIAL HepG2 Assay for human Erythroblast Transformation Specific (ETS) (AID 2282941); settings: HepG2 ETS cis-reporter transcription, actives raise or lower the signal
Procedure, shortened: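 Endogenous transcription factor activity read as reporter mRNA via RT-PCR and capillary electrophoresis, with gain or loss fitted bidirectionally against DMSO. Human HepG2 liver cells, transiently transfected CIS reporter constructs, 24 h exposure.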

[8] = molecular target: Hepatocyte nuclear factor 3-beta (Homo sapiens) (UniProt Q9Y261); test: ATG_FoxA2_CIS: Attagene CIS-FACTORIAL HepG2 Assay for human Forkhead box A2 (FOXA2) (AID 2282942); settings: HepG2 cis-reporter transcription factor activity, 24 h; actives raise or lower the signal
Chain of Hepatocyte nuclear factor 3-beta (Homo sapiens) (Q9Y261 whole entry, looked up): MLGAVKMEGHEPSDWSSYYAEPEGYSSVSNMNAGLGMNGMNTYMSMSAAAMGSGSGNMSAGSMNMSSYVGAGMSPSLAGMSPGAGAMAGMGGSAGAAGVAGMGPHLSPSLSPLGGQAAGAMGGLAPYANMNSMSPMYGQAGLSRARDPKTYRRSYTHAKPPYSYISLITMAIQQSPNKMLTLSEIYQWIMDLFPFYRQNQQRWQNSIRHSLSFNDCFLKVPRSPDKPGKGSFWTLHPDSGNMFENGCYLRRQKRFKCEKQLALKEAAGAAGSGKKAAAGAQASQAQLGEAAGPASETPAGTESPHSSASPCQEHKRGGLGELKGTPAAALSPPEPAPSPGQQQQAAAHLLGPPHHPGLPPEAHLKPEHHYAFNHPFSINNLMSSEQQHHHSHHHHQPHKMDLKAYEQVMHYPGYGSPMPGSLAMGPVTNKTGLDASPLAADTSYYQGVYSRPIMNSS
Procedure, shortened: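 24 h dosing of HepG2 bearing cis-reporter constructs; mRNA readout by RT-PCR/CE fluorescence; bidirectional fit, DMSO baseline.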

[9] = ATG_FoxO_CIS: Attagene CIS-FACTORIAL HepG2 Assay for human Forkhead box O (FoxO) (AID 2282943); settings: HepG2 Attagene cis-reporter, FoxO element, mRNA; actives raise or lower the signal
Procedure, shortened: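 Transfected HepG2 reporter cells exposed to test chemical for 24 h; reporter RNA measured by reverse transcription, PCR and fluorescent capillary electrophoresis; curves fitted for increases and decreases against DMSO.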

[10] = ATG_GATA_CIS: Attagene CIS-FACTORIAL HepG2 Assay for human GATA Binding Protein (AID 2282944); settings: HepG2 GATA cis-element reporter, Attagene multiplex mRNA; actives raise or lower the signal
Procedure, shortened: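 Read-out: fluorescent reporter mRNA fragments resolved by capillary electrophoresis after RT-PCR. Human liver HepG2 cells carried transiently transfected cis-regulated reporter constructs; chemicals incubated 24 h; gain or loss of signal fitted relative to DMSO.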

Chain of Transcription factor E2F1 (Homo sapiens) (Q01094 whole entry, looked up): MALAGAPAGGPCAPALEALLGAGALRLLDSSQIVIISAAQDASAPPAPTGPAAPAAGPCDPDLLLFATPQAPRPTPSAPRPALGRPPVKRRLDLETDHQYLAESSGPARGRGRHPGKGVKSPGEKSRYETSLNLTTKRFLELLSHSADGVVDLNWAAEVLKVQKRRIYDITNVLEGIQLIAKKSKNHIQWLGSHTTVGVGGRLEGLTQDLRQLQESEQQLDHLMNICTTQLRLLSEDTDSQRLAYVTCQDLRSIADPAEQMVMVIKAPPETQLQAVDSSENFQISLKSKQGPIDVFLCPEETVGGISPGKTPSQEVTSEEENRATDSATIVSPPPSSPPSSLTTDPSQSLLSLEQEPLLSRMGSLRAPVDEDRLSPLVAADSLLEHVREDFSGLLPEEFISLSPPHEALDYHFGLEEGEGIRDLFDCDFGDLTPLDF

Row | Compound | outcome [1] | outcome [2] | outcome [3] | outcome [4] | outcome [5] | AC50 [6] | outcome [7] | outcome [8] | outcome [9] | outcome [10] | outcome [6] | AC50 [4] | AC50 [7] | AC50 [8] | AC50 [2] | AC50 [9]
1 | C1CCC(SSC2CCCCC2)CC1 | inactive | inactive | inactive | inactive | inactive | 56.7 µM (active) | inactive | inactive | inactive | inactive |  |  |  |  |  | 
2 | Cc1cc(=O)[nH]c(=S)[nH]1 | inactive | inactive | inactive | inactive | inactive |  | inactive | inactive | inactive | inactive | inactive |  |  |  |  | 
3 | CCCCCCCCCCCCCCCCCC(=O)O | inactive | inactive | inactive | inactive | inactive | 2.75 µM (active) | inactive | inactive | inactive | inactive |  |  |  |  |  | 
4 | CCCCCCOCCO | inactive | inactive | inactive | inactive | inactive |  | inactive | inactive | inactive | inactive | inactive |  |  |  |  | 
5 | CCCCCCCCCCO | inactive | inactive | inactive | inactive | inactive |  | inactive | inactive | inactive | inactive | inactive |  |  |  |  | 
6 | O=C(OCCCCCOC(=O)c1ccccc1)c1ccccc1 | inactive | inactive | inactive | inactive | inactive |  | inactive | inactive | inactive | inactive | inactive |  |  |  |  | 
7 | COc1ccc(S(=O)(=O)N2C(=O)[C@@](c3ccccc3OC)(N3C[C@H](O)C[C@H]3C(=O)N(C)C)c3cc(Cl)ccc32)c(OC)c1 | inactive | inactive | inactive |  | inactive |  |  |  | inactive | inactive | inactive | 36.7 µM (active) | 83.5 µM (active) | 132 µM (active) |  | 
8 | COC(=O)c1ccc(O)cc1 | inactive | inactive | inactive | inactive | inactive | 67.4 µM (active) | inactive | inactive | inactive | inactive |  |  |  |  |  | 
9 | Cc1ccc(C(C)C)c(O)c1 | inactive | inactive | inactive | inactive | inactive |  | inactive | inactive | inactive | inactive | inactive |  |  |  |  | 
10 | COc1cc(S(=O)(=O)O)c(C)cc1N=Nc1c(O)ccc2cc(S(=O)(=O)O)ccc12 | inactive | inactive | inactive | inactive | inactive |  | inactive | inactive | inactive | inactive | inactive |  |  |  |  | 
11 | CC(C)c1ccc(C(=O)N=C(N)N)cc1S(C)(=O)=O | inactive | inactive |  | inactive | inactive | 71.7 µM (active) | inactive | inactive | inactive | inactive |  |  |  |  |  | 
12 | Nc1ccc(S(=O)(=O)c2ccc(N)cc2)cc1 | inactive | inactive | inactive | inactive | inactive | 100 µM (active) | inactive | inactive | inactive | inactive |  |  |  |  |  | 
13 | O=c1[nH]cc(F)c(=O)[nH]1 | inactive | inactive | inactive | inactive | inactive |  | inactive | inactive | inactive | inactive | inactive |  |  |  |  | 
14 | CN1CCN(Cc2cc(-c3ccc4[nH]c(=O)oc4c3)co2)[C@@H](c2ccc(F)cc2)C1 | inactive | inactive |  |  | inactive |  | inactive | inactive | inactive | inactive | inactive | 33 µM (active) |  |  |  | 
15 | c1cc(-c2ccncc2)ccn1 | inactive | inactive | inactive | inactive | inactive |  | inactive | inactive | inactive | inactive | inactive |  |  |  |  | 
16 | COc1cc(C=O)ccc1O | inactive | inactive | inactive | inactive | inactive |  | inactive | inactive | inactive | inactive | inactive |  |  |  |  | 
17 | O=C(O)CCCCC(=O)O | inactive | inactive | inactive | inactive | inactive |  | inactive | inactive | inactive | inactive | inactive |  |  |  |  | 
18 | CCCCOC(=O)CCCCCCCCC(=O)OCCCC | inactive |  | inactive | inactive | inactive |  | inactive | inactive | inactive | inactive | inactive |  |  |  | 142 µM (active) | 
19 | COc1cc(/C=C/C(=O)CC(=O)/C=C/c2ccc(O)c(OC)c2)ccc1O | inactive |  | inactive |  | inactive |  | inactive | inactive |  | inactive | inactive | 42.5 µM (active) |  |  | 45.8 µM (active) | 33.4 µM (active)
20 | CC1(C)CC(N=C=O)CC(C)(CN=C=O)C1 (stereo unspecified) | inactive | inactive |  | inactive | inactive |  | inactive | inactive | inactive | inactive | inactive |  |  |  |  | 
21 | O=c1c(O)c(-c2ccc(O)c(O)c2)oc2cc(O)cc(O)c12 | inactive | inactive | inactive | inactive | inactive | 25.8 µM (active) | inactive | inactive | inactive | inactive |  |  |  |  |  | 
22 | NCC1(Cc2noc(=O)[nH]2)CCCCC1 | inactive | inactive |  | inactive | inactive |  | inactive | inactive | inactive | inactive | inactive |  |  |  |  | 

From PubChem BioAssay (EPA / NIEHS)
